Abeta rescue = A-beta toxicity reversal in yeast; hit rate 0.063% among 410,000; Potency, µM (titrated, usually from 46.1 µM), usual class: activators; AID 1347071; yeast expressing A-beta42, growth rescue, OD600, 48 h; response scale: 0% DMSO, 100% iron-clioquinol control; further: nearly all actives have a fitted effect of over 55% in size
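Growth rescue measured by 600 nm absorbance after 48 h yeast culture at 30 C with compound. Values normalized between DMSO and an equimolar ferric chloride plus clioquinol control.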
FUS yeast rescue = FUS proteinopathy suppression in yeast | S. cerevisiae FUS-expressing, growth rescue, OD600, 24 h | Potency, µM (top dose mostly 76.6 µM), actives largely listed as activators | hit rate 0.24% among 390,000 | AID 1347120;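 further: plate controls were DMSO vehicle for no effect and reference control for full effect; nearly all actives have a fitted effect of over 55% in size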
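Yeast FUS proteinopathy model; galactose-induced FUS (2%), starting OD 0.005. Cpds in dilution series, 24hr, 30C, 99% humidity. Abs 600 nm growth. Pos ctrl CP55940 (top 92uM final); neg ctrl DMSO.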
TDP-43 yeast inh = TDP-43 toxicity inhibition in yeast; TDP-43 expressing yeast growth rescue, BacTiter-Glo, 24 h; Potency, µM (titrated, usually from 46.1 µM), for the others: top-dose growth rescue (activation), most hits filed as activators; hit rate 1.8% among 410,000; further: % of control where 0% means no effect; nearly all actives have a fitted effect of over 50% in size
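Yeast expressing TDP-43 (pregrown in raffinose, seeded at OD600=0.02 in galactose medium) exposed to compounds 24 hr at 30 deg C. Growth read by BacTiter-Glo luminescence; rescue of toxicity appears as increased signal.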
aSyn yeast inh = alpha-synuclein toxicity inhibition in yeast. AID 652106. Potency, µM (titrated, usually from 46.1 µM), without a hit: at the highest dose growth rescue (activation), actives largely listed as activators. Yeast expressing alpha-synuclein, growth rescue, BacTiter-Glo, 24 h. hit rate 0.14% among 370,000; further: % of control where 0% means no effect; nearly all actives have a fitted effect of over 65% in size
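Readout is rescue of growth in alpha-synuclein-expressing yeast, so inhibitors of toxicity appear as activators. Growth after 24 hr at 30 deg C in galactose medium is quantified by luminescence.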
Mito fusion yeast = mitochondrial division inhibition or fusion activation; hit rate 0.23% among 320,000; Potency, µM (top dose mostly 46.1 µM), for inactives: at the highest dose growth rescue (activation), hits mostly activators; S. cerevisiae fusion-defective mutant growth rescue, CellTiterGlo 48 h; AID 485298; further: % of control where 0% means no effect; nearly all actives have a fitted effect of over 45% in size
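Luminescent cell viability in 1536-well qHTS format served as the measure of rescued growth in ts fusion-mutant S. cerevisiae cultured on non-fermentable YPEG for 48 hours at 37C.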
Starred values were filed as active, the others as inactive; i = inactive; u = inconclusive; x = not tested or not shown; ! = a repeat was not active; [ ] = remark or other dose. Hits are enriched below; roughly 2.2% of the tested compounds scored in any of these assays. The call rests on the fitted dose curve; in most records, active means well fitted curve in the direction sought with a large enough effect; inconclusive means small, poorly fitted or top-dose-only effect, or another doubt; inactive means no such curve, though single readings can be large; an effect the other way counts as inactive or inconclusive. Potency means the concentration at half of the fitted maximal effect.

SMILES	Abeta rescue	FUS yeast rescue	TDP-43 yeast inh	aSyn yeast inh	Mito fusion yeast
CC(=O)Nc1ccc(C(=O)OCc2ccc(F)cc2Cl)cc1	i	i	-8.6%[0.397 µM]	-14.3%	12.6µM*
COc1ccc2c(c1)N=C(c1[nH]c3ccccc3c1CCN1C(=O)c3ccccc3C1=O)[C@]2(O)CCN1C(=O)c2ccccc2C1=O	x	17.8µM*	x	x	x
Cc1ccccc1-n1c(-c2csc3ccccc23)n[nH]c1=S	i	i	20µM*	4.1%	-8.4%
CC(C)c1ccc(NC(=O)c2cc3c([nH]c2=O)CC(C)(C)CC3=O)cc1	x	x	x	2.6%	x
O=C(COc1ccc(Cl)cc1)NCc1ccc(F)cc1	i	i	11.2µM*	2.7%	-1.4%
Brc1cccc(Nc2nc(-c3cccnc3)cs2)c1	i	i	3.16µM*	-7.7%	-4.7%
Cc1cccc(C(=O)N2CCc3cc(CNS(=O)(=O)c4ccc(F)c(Cl)c4)ccc32)c1	i	i	2.1%	x	x
Cc1oc(-c2cccc(Cl)c2)nc1CSCC(=O)NCc1ccccc1Cl	i	i	22.4µM*	x	x
O=C(O[C@H]1CC[C@@]23CCCN2C(=O)CCC[C@H]3C1)N1CCOCC1	x	i	x	x	x
O=C(O)CN1C(=O)/C(=C\C(Br)=C\c2ccccc2)SC1=S	i	i	12.6µM*	17.2%	-32.0%
COC(=O)C1(CC2CC(c3ccccc3)=NO2)CCN(C(=O)OC(C)(C)C)CC1 (stereo not drawn)	i	i	-9.1%	-0.6%	x
O=S(=O)(Nc1ccc(N2CCOCC2)cc1)c1c(F)cc(F)cc1Br	i	i	u	22.4µM*	0.7%
O=C(COC(=O)/C=C/c1cccc(Cl)c1)NC1CCCC1	i	i	12.6µM*	-3.2%[1.84 µM]	-0.5%
O=C(/C=C/c1cccc([N+](=O)[O-])c1)c1ccco1	i	i	6.31µM*	12.2%	-24.5%
COC(=O)c1ccc(OCC2c3cc(OC)c(OC)cc3CCN2C(=O)Cc2ccccc2)cc1 (stereo not drawn)	i	u	20µM*	1.4%	x
CCCCc1c(-c2cccc(Br)c2)ncn1CCc1ccccc1OC	i	i	25.1µM*	2.6%	x
CCN(CCO)c1nc(SC)nc2c1sc1nc(-c3ccco3)c3c(c12)CCC3	i	x	10µM*	8.5%	-7.1%
COc1cc2c(NC3CCN(C(C)C)CC3)nc(N3CCCN(C)CC3)nc2cc1OCCOCCN(C)C	x	x	x	7.7%	x
Cc1ccc(OCC(=O)Nc2ccc(C)c(S(=O)(=O)N3CCCCC3)c2)c([N+](=O)[O-])n1	i	i	14.1µM*	0.6%	2.8%
CCN(c1ccccc1)S(=O)(=O)c1ccc2[nH]cc(C(=O)NCc3ccc(C)cc3)c(=O)c2c1	i	i	9.8%	x	x
O=C(CCl)N1c2ccccc2Oc2ccc3ccccc3c21	i	u	u	-42.6%	x
COc1ccc(NC(=O)N2CCCc3ccccc32)cc1	i	i	16.3%	-0.8%	-0.6%
CN(C)/C=N/c1nc2nccc(-c3ccccn3)n2n1	i	i	10.4%[9.22 µM]	-2.4%	2.2%
COc1ccc(NC(=O)c2cccc3c(-c4cnn(C)c4)coc23)cc1	i	i	12.6µM*	8.8%	x
Cc1cc2c(c(C)nn2-c2ccccc2)c(=O)o1	i	i	17.3%	11.7%	3.0%
SMILES	Abeta rescue	FUS yeast rescue	TDP-43 yeast inh	aSyn yeast inh	Mito fusion yeast
COc1ccc(Cl)cc1S(=O)(=O)Nc1cccc(-c2ccc(N3CCOCC3)nn2)c1	i	i	-30.4%	x	x
Cc1ccc(-c2cc(C(=O)N/N=C/C=C/c3ccccc3)n[nH]2)s1	i	i	0.0%	-3.1%	15.8µM*
CCOc1cccc(/C=C/c2ccc3cccc(O)c3n2)c1O	i	i	11.2µM*	-3.0%	5.1%
CCOC(=O)c1nn2c(C(F)(F)F)cc(-c3ccc(C)cc3)nc2c1Cl	i	i	15.3%	x	x
C/C(=N\Nc1nc(C(C)(C)C)cs1)c1ccccc1	i	i	22.4µM*	-25.6%	-14.3%
Cc1cccc(Nc2n[nH]c(=S)s2)c1C	i	i	29.5%	-30.7%	7.5%
Clc1ccc(-c2nnc3n2N=C(c2ccc(-c4ccccc4)cc2)CS3)cc1	x	i	x	x	x
Cc1ccc(-c2nnc(SCC(=O)NC3CCCC3)nc2-c2ccc(C)cc2)cc1	i	i	18.6%	x	x
CC1CCc2c(cc(-c3ccccc3)n2-c2ccc(C(=O)NC(C)C)cc2)C1 (stereo not drawn)	i	i	4.6%	x	x
Cc1ccc(CSc2nnc(-c3ccccn3)n2Cc2cccs2)cc1	i	u	35.5µM*	11.9%	x
COc1cc(C(O)c2nc(-c3cccc(C(C)C)c3)cs2)ccc1F (stereo not drawn)	i	i	22.4µM*	-19.7%	x
Cc1c(C(=O)c2ccccc2C(=O)O)sc2ccccc12	i	i	11.2µM*	1.4%	11.6%
Cc1nc2ccc(C(=O)N(C)Cc3ccco3)cn2c1N(C)C(=O)CCc1ccccc1	i	i	-0.4%	-0.4%	x
CC1(C(=O)Nc2ccc3c(c2)OCO3)CCN1C(=O)C1(c2ccc(Cl)cc2)CC1 (stereo not drawn)	i	u	0.0%	1.6%	x
Cc1noc(C)c1-c1ccc(C(=O)NCCc2ccccc2)c2occc12	i	u	31.6µM*	-18.5%	x
O=C(C1COc2ccccc2O1)N1CCN(c2nc3c(F)cccc3s2)CC1 (stereo not drawn)	12.6µM*	i	10µM*	x	x
O=C(CCc1ccccc1)Nc1ccccc1[N+](=O)[O-]	i	i	u	0.0%	1.8%
COC(=O)c1sccc1NC(=O)c1ccccc1[N+](=O)[O-]	i	x	u	1.4%	u
CSc1nc(NCCOCCO)c2sc3nc(-c4ccco4)c4c(c3c2n1)CCC4	i	u	-3.4%	7.5%	-2.5%
Cc1ccc(/C=N/Nc2nc(C(C)(C)C)cs2)o1	i	i	12.9%	0.9%	0.5%
CCOC(=O)N1CCN(c2c(-c3ccc(C)cc3)c(=O)c2=O)CC1	i	i	u	-3.3%	3.1%
CSc1ccc(/C=C/C(=O)OCC(=O)NC2CC2)cc1	i	i	22.4µM*	8.2%	-1.4%
O=C1c2ccccc2-c2cc([N+](=O)[O-])c([N+](=O)[O-])cc21	x	x	x	-83.5%	x
COC(=O)[C@@]12CCCN1[C@H](c1ccc(-c3ccc(OC)cc3)c(OC)c1)[C@@H]1C(=O)N(C)C(=O)[C@@H]12	i	u	u	-6.2%	-3.8%
Cc1ccc(-c2csc3nc[nH]c(=S)c23)cc1C	u	i	25.1µM*	u	11.2%
COC(=O)c1cccc(NC(=S)Nc2cc(Cl)ccc2OC)c1	i	i	22.4µM*	5.0%	2.3%
O=C(NCCN1CCCCC1)c1ccc(Cn2c(SCc3ccc(F)cc3)nc3cccnc32)cc1	i	i	13.7%	x	x
Cc1ccc(C(=O)c2cn(CC(=O)NCc3ccccc3)c3nc(C)ccc3c2=O)cc1	i	i	5.4%	x	x

Assay outcomes from PubChem.
